# Assay outcomes (PubChem)
# Most compounds without a hit are left out; they make up all but 0.93% or so of the library.
# MEP2 TOR yeast = yeast TOR pathway MEP2-GFP modulation. S. cerevisiae MEP2-GFP strain, flow cytometry GFP, 3 h; 100% = DMSO control level. hit rate 0.51% among 330,000. GFP response vs DMSO, % at 10 µM;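 active = GFP response versus DMSO above a set limit, roughly screen mean plus 3 SD, cut at about 180% in these data; inconclusive = fewer than 70 cells counted for a yeast strain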;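 also: median GFP fluorescence of the barcode-gated MEP2-GFP cells per well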
# LAP4 TOR yeast = alters LAP4-GFP fluorescence in TOR pathway yeast screen; S. cerevisiae LAP4-GFP multiplex, flow cytometry GFP, 3 h; median GFP as percent of DMSO wells; GFP response vs DMSO, % at 10 µM; hit rate 0.34% among 320,000; AID 2023;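 active = GFP response vs DMSO above a set limit, about the screen mean plus 3 SD, cut at about 150% in these data; inconclusive = under 70 cell events counted for the yeast strain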
# CIT2-GFP yeast = yeast TOR pathway CIT2-GFP modulation; S. cerevisiae CIT2-GFP strain, flow cytometry, 3 h; 100 means same as DMSO wells; GFP response vs DMSO, % at 10 µM; hit rate 0.065% among 320,000;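 active = GFP response relative to DMSO above a set limit, near the screen mean plus 3 SD, cut at about 150% in these data; inconclusive = Fewer than 70 cells measured for a yeast strain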;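 also: ratio of well median GFP fluorescence to mean of DMSO wells on the plate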
# AGP1 TOR yeast = modulators of TOR pathway AGP1-GFP in S. cerevisiae. AID 2066. S. cerevisiae AGP1-GFP multiplex flow cytometry, 3 h; GFP as percent of DMSO wells. GFP response vs DMSO, % at 10 µM. hit rate 0.02% among 320,000;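 active = GFP response relative to DMSO above a set limit, near screen average plus 3 SD, cut at about 150% in these data; inconclusive = fewer than 70 cells counted for the yeast strain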;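 also: median GFP channel fluorescence of the gated AGP1 strain per well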
# RPL19A TOR yeast = modulators of TOR pathway RPL19A-GFP in S. cerevisiae. S. cerevisiae RPL19A-GFP strain, flow cytometry, 3 h; hits give low values. AID 2025. percent response vs DMSO, % at 10 µM. hit rate 0.3% among 330,000;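 active = percent response vs DMSO below 50%; inconclusive = fewer than 70 events counted for the yeast strain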;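 also: median channel GFP fluorescence of the barcoded RPL19A-GFP strain; lower means less RPL19A-GFP as with rapamycin TOR inhibition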
# Hits are given with their value; – = inactive; ? = inconclusive; · = no result shown; [ ] = remark or other dose.
SMILES,MEP2 TOR yeast,LAP4 TOR yeast,CIT2-GFP yeast,AGP1 TOR yeast,RPL19A TOR yeast
O=C(COC(=O)Cc1n[nH]c(=O)c2ccccc12)NNC(=O)c1ccc(Cl)cc1,–,–,–,–,–
COc1cccc(CC(=O)OC(C)C(=O)Nc2ncc(Cl)cc2Cl)c1 (stereo unspecified),–,170.3,–,–,–
CCOC(=O)N1CCN(c2cc(=O)n(C3CCCCC3)c(=O)[nH]2)CC1,266.0[may fluoresce violet],–,?,?,–
CN(C(=O)COC(=O)/C=C/c1cccs1)c1c(N)n(Cc2ccccc2)c(=O)[nH]c1=O,–,–,–,–,–
CCOC(=O)c1ccc(NCc2nc3ccccc3[nH]2)cc1,–,–,–,–,–
COc1ccc(C2=Nn3c(nnc3-c3ccc(OC)cc3)SC2)cc1,–,–,–,–,–
CC1CC(C)CN(S(=O)(=O)c2ccc(C(=O)Nc3sccc3C(N)=O)cc2)C1 (stereo unspecified),–,–,–,–,–
COc1ccc(NS(=O)(=O)c2cc(C)ccc2C)cc1,–,–,–,·,–
CC(=O)c1ccc(N2CCN(S(=O)(=O)c3ccc4c(c3)CC(C)N4C(C)=O)CC2)cc1 (stereo unspecified),–,–,–,–,37
O=c1[nH]c(NCCO)c(N=Cc2ccccc2)c(=O)[nH]1,213.4[may fluoresce violet],–,?,?,–
Cc1ccc(C)c(-n2c(Cc3cc(=O)[nH]c(=O)[nH]3)nnc2SCC(=O)NCc2ccco2)c1,–,–,–,–,–
Cc1cccc(N2CCN(c3cccc(C)c3)C2c2cccnc2)c1,198[may fluoresce violet],–,?,–,–
CCOC(=O)Cc1c(C)c2c(C)[nH]nc2oc1=O,327.6[may fluoresce violet],–,?,?,22.9[may fluoresce violet]
CC(=O)OC1C(OC(C)=O)N(C(C)=O)C(=O)N1C(C)=O (stereo unspecified),200[may fluoresce violet],–,?,?,19[may fluoresce violet]
COc1ccc(CNC(=O)CCc2c(C)nc3ncnn3c2C)cc1,377[may fluoresce violet],–,?,?,17[may fluoresce violet]
CCOC(=O)Cn1c(CN2CCOCC2)nc2c1c(=O)[nH]c(=O)n2C,–,–,–,–,–
CC(=O)Nc1ccc(S(=O)(=O)N2CCCCC2c2cccnc2)cc1 (stereo unspecified),–,–,–,–,–
Cc1ccc(N2CC(C(=O)Nc3nnc(SCC(=O)NCC4CCCO4)s3)CC2=O)cc1 (stereo unspecified),–,–,–,–,–
Cc1cc(NC(=O)CC(F)(F)F)n(-c2ccccc2)n1,–,–,–,–,–
O=C1C(=O)N(Cc2ccccc2)C(c2cccc(O)c2)/C1=C(\O)c1ccc2c(c1)OCCO2 (stereo unspecified),–,–,–,–,46.3
Cc1ccc(NC(=O)c2sc3nc(C)cc(C)c3c2N)cc1,340[may fluoresce violet],–,?,?,36[may fluoresce violet]
COc1cc(OC)cc(C(=O)NCC(=O)OCC(=O)C(C)(C)C)c1,484.1[may fluoresce violet],–,?,–,–
COc1ccc2nc(C)cc(Sc3nc4ccccc4s3)c2c1,675.1[may fluoresce violet],–,?,?,43.4[may fluoresce violet]
CCN(CC)C(=O)Cn1cc(S(=O)(=O)CC(=O)Nc2ccc3c(c2)OCCO3)c2ccccc21,–,–,–,–,–
O=C(O)c1cccc(-n2sc3ccccc3c2=O)c1,–,–,–,–,–
SMILES,MEP2 TOR yeast,LAP4 TOR yeast,CIT2-GFP yeast,AGP1 TOR yeast,RPL19A TOR yeast
Oc1ccc(C2C(c3ccccc3)=NN=C(c3ccc(Cl)cc3)N2O)c(O)c1 (stereo unspecified),–,–,?,–,–
CCOc1cccc(-c2cc(-c3n[nH]c(=S)n3CC)c3ccccc3n2)c1,267.8[may fluoresce violet],?,?,?,44.6[may fluoresce violet]
CCOP(=O)(OCC)/C(C#N)=C/c1ccc(-c2ccc(F)cc2F)o1,–,–,–,–,–
Cc1cc(=O)oc2cc(NS(=O)(=O)c3ccccc3)ccc12,561[may fluoresce violet],–,?,–,–
COCc1c(C(=O)N/N=C(/C)c2cccs2)nnn1-c1nonc1N,–,–,–,–,–
COc1cccc(N2CCN(c3ccc4nnc(CCC(=O)Nc5ccc(F)cc5F)n4n3)CC2)c1,–,–,–,–,–
COc1ccc(N(CC(=O)N2CCC(C(N)=O)CC2)S(=O)(=O)c2ccccc2)cc1,374.5[may fluoresce violet],–,?,?,42.0[may fluoresce violet]
O=C(/C=C/c1ccc(O)cc1)c1ccc(O)cc1O,–,–,–,–,–
COc1ccc(C(=O)NC2CCN(CC(=O)NCc3ccccc3)CC2)cc1,505.5[may fluoresce violet],–,?,–,–
COc1ccc(Nc2cc(C(=O)NCCCN3CCOCC3)c3ccccc3n2)cc1,–,–,–,–,–
COCCN(CC(=O)NC1CCCCC1)C(=O)c1csnn1,–,–,–,–,–
CC1=NN(c2ccccc2)C(=O)/C1=C/c1cccc(C)c1,–,–,–,–,–
COc1ccc2nc(/C=N/NC(=O)CCCCCNC(=O)OC(C)(C)C)ccc2c1,204[may fluoresce violet],–,?,?,–
O=C(CSc1nnc(-c2ccccn2)n1Cc1ccccc1)N1CCOCC1,511,167,–,–,–
CC(=O)c1cccc(NC(=O)CSc2nc(C3CC3)nc3ccccc23)c1,–,–,?,?,32[may fluoresce violet]
Oc1c(C(c2cccs2)N2CCN(c3ccccc3)CC2)ccc2cccnc12 (stereo unspecified),–,209,–,–,–
CCn1c(C)cc(C(=O)CN2C(=O)c3ccccc3S2(=O)=O)c1C,–,–,–,–,–
Cc1sc2ncnc(Nc3ccc(O)cc3)c2c1C,–,–,–,–,–
O=C(O)CSc1nnc(-c2ccncc2)n1CCc1ccccc1,192,150,–,–,–
CC(C)C(=O)Nc1nc(-c2ccc3c(c2)CCN3C(=O)C2CC2)cs1,?,?,?,?,22[may fluoresce violet]
Clc1ccc(-c2ccc(SCc3ccccn3)nn2)cc1,–,·,–,–,–
O=C1C(=O)c2ccc(-c3ccccc3)cc2-c2ccccc21,–,158.2,–,–,–
COc1ccc(NC(=O)COC(=O)c2c(C)noc2C)c(OC)c1,–,–,–,–,–
O=c1[nH]c2ccccc2nc1-c1ccc(Cl)cc1,569.8[may fluoresce violet],–,?,?,44.7[may fluoresce violet]
CCOc1cccc(CN2CCN(CCCc3ccccc3)C(CCO)C2)c1O (stereo unspecified),513.6[may fluoresce violet],–,?,–,46.3[may fluoresce violet]
SMILES,MEP2 TOR yeast,LAP4 TOR yeast,CIT2-GFP yeast,AGP1 TOR yeast,RPL19A TOR yeast
O=C(NCc1ccccn1)c1ccc(Cl)c(NC2=NC3CS(=O)(=O)CC3S2)c1 (stereo unspecified),–,–,–,–,–
CC(=O)c1c(C)[nH]c(C(=O)NCc2ccccc2F)c1C,?,–,?,?,28[may fluoresce violet]
CCC(C(=O)NCC1CCCO1)N(Cc1ccccc1)C(=O)CNS(=O)(=O)c1ccccc1 (stereo unspecified),–,–,–,–,–
Cn1c(=O)c2c(nc(NCC3CCCO3)n2C)n(C)c1=O (stereo unspecified),–,–,–,–,–
COc1ccccc1C(C)NC(=O)c1cc(=O)[nH]c2ccccc12 (stereo unspecified),193.6[may fluoresce violet],–,?,–,–
COc1ccc(CN2C(=O)c3cccnc3C2=O)cc1S(=O)(=O)N1CCOc2ccccc21,333.6[may fluoresce violet],–,?,?,45.1[may fluoresce violet]
O=C(COC(=O)C1CCC(N2C(=O)C3C4CCC(C4)C3C2=O)CC1)c1ccc(F)cc1 (stereo unspecified),–,–,–,–,–
